Laboratory results published in PubChem BioAssay AID1159580 (chemical genetic matrix, 2015).
In all, about 5,500 compounds went through this assay and about 2,000 (36%) were called active. Not shown: some 18% with an inconclusive outcome. Cut-off read from the data, not from the text of the source: active = normalized growth mostly below about 0.91 (no sharp cut-off); inconclusive = no clear call, values can overlap the other calls; inactive = mostly above about 0.92. This is one part of the list.

Test: chemical genetic growth profiling, strain panel (AID 1159580);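 note: tested at 20 µM; growth read once vehicle control cultures reached saturation at 30 °C; 1 = growth at the plate median or of vehicle wells; lower values mean less growth of the strain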
Conditions: growth OD
[1] = S. cerevisiae deletion strains, locus YBR021W, strain FUR4, stronger effect = lower value
[2] = S. cerevisiae deletion strains, locus YBR229C, strain ROT2, stronger effect = lower value
[3] = S. cerevisiae deletion strains, locus YCL029C, strain bik1, stronger effect = lower value
[4] = S. cerevisiae deletion strains, locus YDL035C, strain GPR1, stronger effect = lower value
[5] = S. cerevisiae deletion strains, locus YDL074C, strain BRE1, stronger effect = lower value
[6] = S. cerevisiae deletion strains, locus YDL101C, strain DUN1, stronger effect = lower value
[7] = S. cerevisiae deletion strains, locus YDL185W, strain tfp1, stronger effect = lower value
[8] = S. cerevisiae deletion strains, locus YDL192W, strain arf1, stronger effect = lower value
[9] = S. cerevisiae deletion strains, locus YDR101C, strain arx1, stronger effect = lower value
[10] = S. cerevisiae deletion strains, locus YDR150W, strain NUM1, stronger effect = lower value
[11] = S. cerevisiae deletion strains, locus YDR162C, strain NBP2, stronger effect = lower value
[12] = S. cerevisiae deletion strains, locus YDR318W, strain mcm21, stronger effect = lower value
[13] = S. cerevisiae deletion strains, locus YDR388W, stronger effect = lower value
[14] = S. cerevisiae deletion strains, locus YDR502C, strain sam2, stronger effect = lower value
[15] = S. cerevisiae deletion strains, locus YEL061C, strain CIN8, stronger effect = lower value
[16] = S. cerevisiae deletion strains, locus YER110C, stronger effect = lower value
[17] = S. cerevisiae deletion strains, locus YER155C, strain BEM2, stronger effect = lower value
[18] = S. cerevisiae deletion strains, locus YER167W, strain BCK2, stronger effect = lower value
[19] = S. cerevisiae deletion strains, locus YGL078C, strain dbp3, stronger effect = lower value
[20] = S. cerevisiae deletion strains, locus YGL086W, strain mad1, stronger effect = lower value
[21] = S. cerevisiae deletion strains, locus YGL248W, strain PDE1, stronger effect = lower value
[22] = S. cerevisiae deletion strains, locus YGR135W, strain pre9, stronger effect = lower value
[23] = S. cerevisiae deletion strains, locus YGR229C, strain SMI1, stronger effect = lower value
[24] = S. cerevisiae deletion strains, locus YGR252W, strain gcn5, stronger effect = lower value
[25] = S. cerevisiae deletion strains, locus YHR030C, strain SLT2, stronger effect = lower value
[26] = S. cerevisiae deletion strains, locus YHR079C, strain IRE1 (second series), stronger effect = lower value
[27] = S. cerevisiae deletion strains, locus YHR094C, strain hxt1, stronger effect = lower value
[28] = S. cerevisiae deletion strains, locus YHR129C, strain ARP1, stronger effect = lower value
[29] = S. cerevisiae deletion strains, locus YHR200W, strain rpn10, stronger effect = lower value
[30] = S. cerevisiae deletion strains, locus YIL066C, strain RNR3, stronger effect = lower value
[31] = S. cerevisiae deletion strains, locus YIL073C, strain SPO22, stronger effect = lower value
[32] = S. cerevisiae deletion strains, locus YIL125W, strain kgd1, stronger effect = lower value
[33] = S. cerevisiae deletion strains, locus YIR030C, strain dcg1, stronger effect = lower value
[34] = S. cerevisiae deletion strains, locus YJL095W, strain BCK1, stronger effect = lower value
[35] = S. cerevisiae deletion strains, locus YJL134W, strain LCB3, stronger effect = lower value
[36] = S. cerevisiae deletion strains, locus YJL168C, strain set2, stronger effect = lower value
[37] = S. cerevisiae deletion strains, locus YJL187C, strain SWE1 (second series), stronger effect = lower value
[38] = S. cerevisiae deletion strains, locus YJR043C, strain POL32, stronger effect = lower value
[39] = S. cerevisiae deletion strains, locus YKL009W, strain mrt4, stronger effect = lower value
[40] = S. cerevisiae deletion strains, locus YKL068W, stronger effect = lower value
[41] = S. cerevisiae deletion strains, locus YKL085W, strain MDH1 (second series), stronger effect = lower value
[42] = S. cerevisiae deletion strains, locus YKL085W, strain MDH1, stronger effect = lower value
[43] = S. cerevisiae deletion strains, locus YKL190W, strain CNB1, stronger effect = lower value
[44] = S. cerevisiae deletion strains, locus YKR001C, strain vps1, stronger effect = lower value
[45] = S. cerevisiae deletion strains, locus YLR039C, strain RIC1, stronger effect = lower value
[46] = S. cerevisiae deletion strains, locus YLR058C, strain SHM2, stronger effect = lower value
[47] = S. cerevisiae deletion strains, locus YLR102C, strain apc9, stronger effect = lower value
[48] = S. cerevisiae deletion strains, locus YLR268W, strain sec22, stronger effect = lower value
[49] = S. cerevisiae deletion strains, locus YLR330W, strain CHS5, stronger effect = lower value
[50] = S. cerevisiae deletion strains, locus YLR371W, strain rom2, stronger effect = lower value
[51] = S. cerevisiae deletion strains, locus YLR418C, strain cdc73, stronger effect = lower value
[52] = S. cerevisiae deletion strains, locus YML016C, strain PPZ1, stronger effect = lower value
[53] = S. cerevisiae deletion strains, locus YML032C, strain rad52, stronger effect = lower value
[54] = S. cerevisiae deletion strains, locus YML124C, strain tub3, stronger effect = lower value
[55] = S. cerevisiae deletion strains, locus YMR078C, strain ctf18, stronger effect = lower value
[56] = S. cerevisiae deletion strains, locus YMR223W, strain ubp8, stronger effect = lower value
[57] = S. cerevisiae deletion strains, locus YMR307W, strain GAS1, stronger effect = lower value
[58] = S. cerevisiae deletion strains, locus YNL067W, strain RPL9B, stronger effect = lower value
[59] = S. cerevisiae deletion strains, locus YNL153C, strain GIM3, stronger effect = lower value
[60] = S. cerevisiae deletion strains, locus YNL233W, strain BNI4, stronger effect = lower value
[61] = S. cerevisiae deletion strains, locus YNL250W, strain rad50, stronger effect = lower value
[62] = S. cerevisiae deletion strains, locus YNL271C, strain bni1, stronger effect = lower value
[63] = S. cerevisiae deletion strains, locus YNL298W, strain CLA4, stronger effect = lower value
[64] = S. cerevisiae deletion strains, locus YNL307C, strain MCK1, stronger effect = lower value
[65] = S. cerevisiae deletion strains, locus YNR052C, strain pop2, stronger effect = lower value
[66] = S. cerevisiae deletion strains, locus YOL006C, strain TOP1, stronger effect = lower value
[67] = S. cerevisiae deletion strains, locus YOL012C, strain htz1
[68] = S. cerevisiae deletion strains, locus YOL147C, strain pex11, stronger effect = lower value
[69] = S. cerevisiae deletion strains, locus YOR061W, strain CKA2, stronger effect = lower value
[70] = S. cerevisiae deletion strains, locus YOR069W, strain VPS5, stronger effect = lower value
[71] = S. cerevisiae deletion strains, locus YOR136W, strain idh2, stronger effect = lower value
[72] = S. cerevisiae deletion strains, locus YOR144C, strain elg1, stronger effect = lower value
[73] = S. cerevisiae deletion strains, locus YOR184W, strain ser1, stronger effect = lower value
[74] = S. cerevisiae deletion strains, locus YOR316C, strain cot1, stronger effect = lower value
[75] = S. cerevisiae deletion strains, locus YPR119W, strain clb2, stronger effect = lower value
[76] = S. cerevisiae deletion strains, locus YPR141C, strain kar3, stronger effect = lower value
[77] = S. cerevisiae deletion strains, locus YPR163C, strain tif3, stronger effect = lower value
[78] = S. cerevisiae deletion strains, locus YPR167C, strain met16, stronger effect = lower value
[79] = S. cerevisiae deletion strains, strain wtn01, stronger effect = lower value

Measured: normalized growth

COc1ccc(-c2c(O)c3cc4c(c(CC=C(C)C)c3oc2=O)OC(C)(C)CC4)cc1
inactive: [1] 1.01 | [2] 0.996 | [3] 1.02 | [4] 1.01 | [5] 1.03 | [6] 1.01 | [7] 1.03 | [8] 1.03 | [9] 1.01 | [10] 1.01 | [11] 0.993 | [12] 1.01 | [13] 1.02 | [14] 1.02 | [15] 1.01 | [16] 1.03 | [17] 1.01 | [18] 1.01 | [19] 1.01 | [20] 1.03 | [21] 1 | S. cerevisiae deletion strains, locus YGR078C, strain PAC10, stronger effect = lower value 1.01 | [22] 1.03 | [23] 1.02 | [24] 1.02 | [25] 1.01 | [26] 1.01 | [27] 1.02 | [28] 1.01 | [29] 1 | [30] 1.01 | [31] 1.06 | [32] 1.02 | [33] 1.01 | [34] 1.01 | [35] 1.01 | [36] 1.02 | [37] 1.01 | [38] 1.01 | [39] 1.11 | [40] 1.01 | [41] 1.01 | [42] 1.01 | [43] 1 | [44] 1.02 | [45] 1.02 | [46] 1.01 | [47] 1.01 | S. cerevisiae deletion strains, locus YLR262C, strain YPT6, stronger effect = lower value 1.07 | [48] 1.02 | [49] 1.02 | S. cerevisiae deletion strains, locus YLR342W, strain FKS1 (second series), stronger effect = lower value 1.02 | [50] 1.02 | [51] 1.01 | [52] 1.01 | [53] 1.02 | [54] 1.01 | [55] 1.02 | [56] 1.01 | S. cerevisiae deletion strains, locus YMR263W, strain SAP30, stronger effect = lower value 1.01 | [57] 1.08 | [58] 1.01 | S. cerevisiae deletion strains, locus YNL128W, strain TEP1, stronger effect = lower value 1 | [59] 1 | [60] 1 | [61] 1.02 | [62] 1.01 | [63] 1.01 | [64] 1.02 | [65] 1.02 | [66] 1.17 | [67] 1.44 | [68] 1 | [69] 1 | [70] 1.01 | [71] 1.02 | [72] 0.999 | [73] 0.993 | [74] 1.02 | S. cerevisiae deletion strains, locus YPL241C, strain CIN2, stronger effect = lower value 1.01 | [75] 1.02 | [76] 1.02 | [77] 1.01 | [78] 1.01 | [79] 1.01

COc1c(CC=C(C)C)c2c(c3oc(=O)c(-c4ccc(OC(C)=O)cc4)c(OC(C)=O)c13)C=CC(C)(C)O2
inactive: S. cerevisiae deletion strains, locus YAL013W, strain DEP1, stronger effect = lower value 0.996 | [1] 0.986 | [2] 1.03 | [3] 1.02 | [4] 1.04 | [5] 1.08 | [6] 1.03 | [7] 1.02 | [8] 1.05 | [9] 1.01 | [11] 1.04 | [12] 1.02 | [13] 1.02 | [14] 1.03 | [16] 1.01 | [17] 1.01 | [18] 1.02 | [19] 1 | [20] 1.03 | [21] 1.08 | [22] 1.02 | [24] 1.1 | [26] 1.02 | [27] 1 | [28] 1 | [29] 1.03 | [30] 1.02 | [31] 1.06 | [32] 1.02 | [33] 0.996 | [34] 1.12 | [35] 1.01 | [36] 0.997 | [37] 1.03 | [38] 1.07 | S. cerevisiae deletion strains, locus YJR075W, strain HOC1, stronger effect = lower value 1.03 | [40] 0.995 | [41] 1.01 | [42] 1.01 | [43] 0.997 | [44] 1.05 | [45] 1.12 | [46] 1.04 | [47] 1 | [48] 1.04 | [49] 1.02 | [50] 1.05 | [51] 1.08 | [52] 1.03 | [53] 1.01 | [54] 0.994 | [55] 1 | [56] 1.03 | [57] 1.15 | [58] 1 | [59] 1.03 | [60] 1.06 | [61] 0.989 | [62] 1.01 | [63] 1.01 | [64] 1 | [65] 1.01 | [66] 1.17 | [67] 1.04 | [68] 1.02 | [69] 1.02 | [70] 1.02 | [71] 1 | [72] 1.01 | [73] 1.04 | [74] 1.01 | [75] 1 | [76] 1 | [77] 1.02 | [78] 1 | [79] 1.04 | S. cerevisiae strains, strain wild type, stronger effect = lower value 1.02

COc1c(CC=C(C)C)c2c(c3oc(=O)c(-c4ccc(O)cc4)c(O)c13)C=CC(C)(C)O2
active: [3] 0.841 | [5] 0.687 | [8] 0.875 | [12] 0.896 | [17] 0.752 | [23] 0.722 | [28] 0.899 | [29] 0.908 | [34] 0.74 | [44] 0.869 | [48] 0.853 | [50] 0.769 | [51] 0.649 | [53] 0.896 | [64] 0.677 | [68] 0.902 | [73] 0.476 | [77] 0.84
inactive: [1] 0.918 | [2] 1.01 | [4] 0.918 | [6] 0.964 | [7] 1.03 | [9] 0.92 | [10] 1.03 | [11] 0.875 | [13] 0.975 | [14] 0.94 | [15] 0.968 | [16] 0.986 | [18] 0.951 | [19] 1 | [20] 0.937 | [21] 0.921 | [22] 0.989 | [24] 1.02 | [25] 0.974 | [26] 0.979 | [27] 0.976 | [30] 0.903 | [31] 0.952 | [32] 0.957 | [33] 0.953 | [35] 1.01 | [36] 0.961 | [37] 0.945 | [38] 0.947 | [39] 0.985 | [40] 1.01 | [41] 0.958 | [42] 0.958 | [45] 0.889 | [46] 0.912 | [47] 0.978 | [52] 0.992 | [54] 0.983 | [55] 0.98 | [56] 0.925 | [57] 0.773 | [58] 0.97 | [59] 0.922 | [60] 0.881 | [61] 1.04 | [62] 0.998 | [63] 0.989 | S. cerevisiae deletion strains, locus YNL322C, strain KRE1, stronger effect = lower value 0.972 | [65] 0.917 | [66] 0.779 | [67] 0.812 | [69] 0.982 | [70] 0.997 | [71] 0.934 | [72] 0.968 | [74] 0.976 | [75] 0.977 | [76] 1 | [78] 0.938 | [79] 0.905
